The sequences below were run against C17orf103 (assay: pooled miR-30 sensor sort-seq; sequence = guide strand). Conditions: shRNA.
Note: reference of the scale not given here.

Sequence | sensor-assay potency score (higher = more potent)
TTGAGCCGGACAGTGAACTGGC | -0.109
TTCTCCTTGACGTACTTCTGGA | -0.93
TAACTCTGAGTCTGTTCCCAGT | -0.884
TGGGACCTCGGTGTGCTGCAGG | -1.5
ATCTGGGACCTCGGTGTGCTGC | -1.85

The sequences below were run against C17orf48 in the same assay as above. Conditions: shRNA.

Sequence | sensor-assay potency score (higher = more potent)
TATCTTCATACACTGCTCGTAT | 0.128
TTCTTGTAATTCATAATTCTAT | -1
ATCTTCTAGAAACTTAGTGTTA | -1.09
TATGTCTGTAGTATCGCCGCCT | -0.223
TTCAACATCATTTTGTCAGGAT | 1.06
TACACTGCTCGTATTTTGGAGA | -0.905
TGATCTTCTAGAAACTTAGTGT | 0.0518
TATACTGTGCATTATATCCATC | -0.953
TTGAGGACTATTCAGTTCCGTA | -1.1
TTCAATAACTCCTTCTAGGTTG | -0.121
ATCGATGATATCTCCAAGCTGA | -0.464
TAGTGTTAAGTTTAGAGTGTGT | 0.18

Each sequence was assayed against C17orf64 in the same assay as above. Conditions: shRNA.

Sequence | sensor-assay potency score (higher = more potent)
TGTACTTGTAAAGTCGGCGAAG | -0.717
TCTTTCTTGACATGGTCCTGGG | -0.903
TTTATTCCTAATTAAGACCTGA | 0.154
TTTCTTGACATGGTCCTGGGAT | -0.0819
TTCATGCCGCTGATGTTGCTGT | -0.699
TTCCTTTATCCTCTTCCTCTTG | -0.925
TTGGTGTACTTGTAAAGTCGGC | -0.519
TTGGGCAGACTGTCTTCCCGGT | -0.108
TTGAGTTTTGGTTTTTGAGAAA | -0.844
ATCTTTCTTGACATGGTCCTGG | -0.00122
TTTTTGATAAGGACAATTCTTT | -0.341
TTAAAGAATCTTTCTTGACATG | -1.34

Each sequence was assayed against C17orf71 in the same assay as above. Conditions: shRNA.

Sequence | sensor-assay potency score (higher = more potent)
TCATCTTCAGCTCTAGTCCTGA | -0.0647
TTTCTTGCTTAGAACTAGCTCC | 0.179
TTTGCCAACTGGACAATCCTTA | 0.137
TTCATCTTCAGCTCTAGTCCTG | 0.0154
TTAGCTTCCAGTCTTTGCCAAC | -1.08
TTGATGCTTCCAGAACTCGTGT | -0.713
TTCCACAACACTTTTCTTCCAG | 0.741
TATTGTGATATAGCACAGGCGG | -1.08
TTTAAGTTTATCAGCATCCGAA | -0.269
TTGACTGGTAGGCACTGTGGGC | -0.647
TACTTGACCATGAACTTCTGGA | 0.427

Source: the OligoGym collection
